HSF1 inhib: HSF1 inhibitors in luciferase reporter cells, primary screen, cell-based, NIH3T3, luminescence; NIH3T3-HGL HSE-luciferase, MG132-induced, luminescence 8 h; stronger effect = lower value; activity change, negative = inhibition, % at 7.5 µM (by protocol); 300,000 compounds, 0.77% hits; AID 2098, 2009;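 active = more than half of replicate wells show activity change below -50%, luminescence cut by over half; inconclusive = some wells, but at most half, below -50%; inactive = no replicate well below -50%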;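 note: luciferase reports HSF-1 transcriptional activity via heat shock element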
LGR2 antag: inhibitors of bursicon-induced LGR2 CRE-luciferase signal, primary screen, cell-based, HEK293, CRE-luciferase reporter, bursicon stimulation | Drosophila bursicon receptor LGR2 (rickets) | bursicon-stimulated, 4 h | inhibition, % at 9.99 µM | 380,000 compounds, 0.35% hits | AID 720647, 2013;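 active = drop in luminescence signal, shown as inhibition above about 50% in the replicate tests, limit read from the data, passing the limit was not always enough; inconclusive = probably only some replicates passing the limit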;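 note: agonist challenge used bursicon conditioned medium at about half maximal strength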
TWEAK-Fn14 inh: inhibitors of TWEAK-Fn14 signaling, primary screen, luciferase reporter cells, uHTS; inhibition, % at 10 µM; TWEAK-stimulated Fn14 reporter cells, luciferase luminescence, 8 h; 360,000 compounds, 2% hits; in the data active = inhibition above about 50%
HSF1 activator: HSF-1 activators, primary screen, NIH3T3-HGL cells, MG132 stress, luminescence, single point; NIH3T3-HGL HSF-1 luciferase reporter, 8 h; 100% = twice DMSO control signal; 300,000 compounds, 1.7% hits; AID 504408, 2011; activation, % at 9 µM;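 active = mean replicate activation of at least 50% with a set share of replicates each reaching 50%; inconclusive = only one of those two conditions met; inactive = mean below 50% and too few replicates reaching it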
TROY NFkB inh: inhibitors of TROY-driven NF-kB signaling, primary screen, Q293 LMP1-TROYcd cells, NF-kB luciferase, uHTS; Q293 LMP1-TROYcd NF-kB luciferase reporter, 4 h; inhibition, % at 10 µM; 360,000 compounds, 0.98% hits; AID 1347056, 2019;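 active = compounds whose plate-normalised and pattern-corrected inhibition of the luciferase reporter signal at the single screening dose is 50% or more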
EBV LMP1 NFkB: EBV LMP1-driven NF-kappaB luciferase reporter inhibitors, primary screen, cell-based, luminescence, single point | LMP1-induced NF-kappaB luciferase reporter cells | inhibition, % at 12.5 µM | 350,000 compounds, 0.69% hits | AID 504558, 2011; in the data active = inhibition above about 41%; inconclusive = no clear call, values can overlap the other calls
A number is an active result; 0 = inactive; ? = inconclusive; - = no result given. An excerpt weighted towards active compounds, which were near 3.6% of everything screened.

SMILES | HSF1 inhib | LGR2 antag | TWEAK-Fn14 inh | HSF1 activator | TROY NFkB inh | EBV LMP1 NFkB
Oc1ccc(-c2csc(-c3cccnc3)n2)c(O)c1 | 0 | ? | 54 | 0 | 0 | 0
Cc1ccc(SCc2cn3cc(Cl)ccc3n2)cc1 | 0 | 0 | 0 | 54 | 0 | 0
CN(C)CCCNC(=O)C[C@@H]1CC[C@H]2[C@@H](COC[C@H](O)CN2Cc2cccc(Cl)c2)O1 | - | 0 | - | - | - | -
Oc1c(C(Nc2cccc(C(F)(F)F)c2)c2ccncc2)ccc2cccnc12 (configuration not stated) | 0 | 0 | 52 | 0 | 0 | 53
O=C(OCCN1C(=O)c2cccc3c(N4CCOCC4)ccc(c23)C1=O)c1cccc(Cl)c1 | 0 | - | - | 0 | - | -
COc1ccc(C(=O)/C=C/c2ccccc2)c(OC)c1 | 0 | 0 | 58.5 | 62.3 | 0 | 0
CC(=O)N(C)C[C@@H]1Oc2cc(C#CCC(C)C)ccc2S(=O)(=O)N([C@H](C)CO)C[C@@H]1C | - | 0 | - | - | - | -
CC(=O)Oc1ccc2occ(C(=O)c3cccs3)c2c1 | 0 | - | 0 | 0 | 0 | 0
C[C@@H]1CN([C@@H](C)CO)C(=O)c2cc(NS(=O)(=O)c3ccccc3)ccc2O[C@@H](C)CCCCO[C@H]1CN(C)S(=O)(=O)c1ccc(Cl)cc1 | - | 0 | - | - | - | -
O=C1NC(c2cccc(OCc3ccccc3)c2)Nc2ccccc21 (configuration not stated) | - | 0 | 0 | - | 0 | 61
O=C(CSc1ncnc2ccccc12)c1ccc2c(c1)OCCO2 | 0 | 0 | 0 | 0 | 54.3 | 0
CCOC(=O)c1sc(NC(=O)CCN2CCC(C)CC2)c(C(=O)OCC)c1C | 0 | 0 | 0 | 232.7 | 0 | 0
Cc1[nH]c2ccccc2c1C(=O)/C=C/c1ccccc1 | 0 | - | 0 | 70 | 0 | 0
O=C(Nc1cccc(S(=O)(=O)N2CCOCC2)c1)c1ccccn1 | -70.5 | 0 | 0 | 0 | 0 | 0
Cc1ccccc1/C=C/C12NC(=O)CN1c1ccccc1C2(C)C (configuration not stated) | 0 | 0 | 56 | 0 | 0 | 0
CC1=NOC(=O)/C1=C\c1ccc(-c2ccccc2Br)o1 | 0 | - | 96 | 0 | 68 | 0
CO[C@H]1CN(C)C(=O)c2ccc(NC(=O)C3CCC3)cc2OC[C@H](C)N(C(=O)CN(C)C)C[C@@H]1C | - | 0 | - | - | - | -
CCn1c(CCNC(=O)c2ccc(OC)cc2)nnc1SCc1ccc(Cl)c(Cl)c1 | 0 | 0 | 0 | 0 | 0 | 0
CCCC#Cc1cnc2c(c1)C(=O)N([C@H](C)CO)C[C@@H](C)[C@H](CN(C)Cc1ccc(F)cc1)O2 | - | 0 | - | - | - | -
Cc1ccccc1NS(=O)(=O)c1ccc2c(c1)NC(=O)CO2 | 0 | - | 0 | 61 | 0 | 0
CCN1[C@H](C(=O)NC2CCCCC2)[C@@H](CO)[C@@H]2Cn3c(ccc(-c4cccnc4)c3=O)[C@@H]21 | - | 0 | - | - | - | -
COC(=O)C1NN=C(C(=O)c2ccc(Cl)cc2)C1c1ccc(OC)cc1 (configuration not stated) | 0 | 0 | 0 | 54 | 0 | 0
Cc1cccc(Nc2nc(-c3ccc(F)cc3)cs2)n1 | 0 | 0 | 0 | 0 | 0 | 0
O=C(N/N=C/C(Cl)=C/c1ccccc1)c1ccco1 | 0 | 0 | 0 | 54 | 0 | 0
CC(=O)Nc1nc(C)c(-c2csc(Nc3ccc(O)cc3)n2)s1 | - | - | 0 | - | 0 | 45
SMILES | HSF1 inhib | LGR2 antag | TWEAK-Fn14 inh | HSF1 activator | TROY NFkB inh | EBV LMP1 NFkB
COc1cccc(-c2c(C(=O)N/N=C(\C)c3ccc(Cl)s3)nnn2-c2nonc2N)c1 | 0 | 0 | 0 | 56 | 0 | 0
CN(C)c1ccc(CC(=O)N2CCCC(c3cc(C(=O)Nc4ccccc4)no3)C2)cc1 (configuration not stated) | - | 0 | 71 | - | 76 | -
CN(C)c1ccc(/C=C/C(=O)c2ccccc2O)cc1 | 0 | 0 | 58.4 | 57.9 | 50.2 | 0
O=S(=O)(Nc1c(S(=O)(=O)c2ccccc2)c2nc3ccccc3nc2n1C1CCCCC1)c1ccccc1 | 0 | ? | 98 | 0 | 64 | 0
CCCCCNc1nc(-c2ccccc2)cs1 | 0 | - | - | 55 | - | -
C[C@@H]1CCCCO[C@H](CN(C)C(=O)Nc2cccc3ccccc23)[C@H](C)CN([C@@H](C)CO)C(=O)c2cc(NC(=O)Cc3ccccc3)ccc2O1 | - | 0 | - | - | - | -
C[C@@H]1CN([C@H](C)CO)C(=O)Cc2cc(NC(=O)Cn3cnnn3)ccc2O[C@@H]1CN(C)Cc1ccc(C(=O)Nc2ccccc2N)cc1 | - | 0 | - | - | - | -
CCOc1cccc(-c2c(C(=O)N/N=C/c3ccco3)nnn2-c2nonc2N)c1 | 0 | - | 0 | 0 | 0 | 0
O=C(c1ccc(S(=O)(=O)Cc2cc(F)ccc2F)c([N+](=O)[O-])c1)N1CCCC1 | 0 | 0 | 0 | 0 | 0 | 0
CNC[C@@H]1OCCCC[C@@H](C)Oc2ccc(NC(=O)CCCN(C)C)cc2C(=O)N([C@@H](C)CO)C[C@H]1C | - | 0 | - | - | - | -
COc1ccc(S(=O)(=O)N(C)C[C@H]2Oc3ccc(NS(=O)(=O)c4c(C)noc4C)cc3C(=O)N([C@@H](C)CO)C[C@H]2C)cc1 | - | 0 | - | - | - | -
COC(=O)c1sc(NC(=S)NC(=O)c2ccccc2F)nc1C | 0 | 0 | 52 | 0 | 0 | 0
Fc1cccc(F)c1/C=C/c1ccc2ccccc2n1 | 0 | 67 | 0 | 0 | 0 | 0
CCOc1ccc(N2CC(O)=C(c3nc4ccccc4c(=O)[nH]3)C2=N)cc1 | 0 | 0 | 0 | ? | 0 | 46
Brc1cccc(-c2cnco2)c1 | 0 | 0 | 0 | 0 | 0 | 56.2
COc1ccc(CNc2nc3ccccc3n2C(C)C)c(O)c1 | 0 | 0 | 0 | 0 | 0 | 0
C[C@@H]1CN([C@@H](C)CO)C(=O)Cc2cc(NC(=O)Nc3cccc4ccccc34)ccc2O[C@H]1CN(C)Cc1ccc2c(c1)OCO2 | - | 0 | - | - | - | -
O=C(C1CC1)N1CCCCN2[C@H](CO)[C@H](c3ccc(-c4cccc(F)c4)cc3)[C@@H]2C1 | - | 0 | - | - | - | -
CC(C)(C)c1nn(-c2ccccc2)c2[nH]c(=O)c(CNCc3ccco3)cc12 | 0 | 0 | 0 | 0 | 0 | 0
